In the library only some 22% were active in any assay of this set; here they are far more common.
CYP2C19 inhib: blocks human cytochrome P450 2C19 | P33261 | CYP2C19 Supersomes, luciferin-H EGE luminescence, 30 min | inhibition, % at 5 µM | actives 21% (n = 96,000);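 active = CYP2C19 inhibition above a set limit at 5 µM in the primary screen, cut at about 50% in these data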;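 note: plate controls were negative control wells for no effect and 2.5 mM tranylcypromine positive control for full effect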
Target sequence (P33261 whole entry, looked up): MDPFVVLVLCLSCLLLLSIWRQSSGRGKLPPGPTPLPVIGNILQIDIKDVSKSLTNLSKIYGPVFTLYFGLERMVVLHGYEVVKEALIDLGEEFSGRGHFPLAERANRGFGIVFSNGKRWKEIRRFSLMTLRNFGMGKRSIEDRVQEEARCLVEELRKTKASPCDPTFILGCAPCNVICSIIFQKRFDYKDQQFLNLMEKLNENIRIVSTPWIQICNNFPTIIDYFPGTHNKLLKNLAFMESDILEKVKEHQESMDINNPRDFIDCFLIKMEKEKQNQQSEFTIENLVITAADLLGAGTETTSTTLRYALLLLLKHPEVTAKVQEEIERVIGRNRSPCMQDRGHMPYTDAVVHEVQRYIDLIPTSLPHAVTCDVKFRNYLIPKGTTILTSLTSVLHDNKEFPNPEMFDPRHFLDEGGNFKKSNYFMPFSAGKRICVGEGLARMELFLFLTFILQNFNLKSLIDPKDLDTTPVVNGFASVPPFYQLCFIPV
Measles CPE: protection of cells from measles virus; Measles virus-infected cells, CPE protection, absorbance; protection (pct of control), % at 4 µM; actives 1.5% (n = 140,000); AID 841; in the data active = protection mostly above about 24%, no sharp cut-off; inactive = mostly below about 26%
CYP2C9 act: increases human cytochrome P450 2C9 activity; P11712; recombinant CYP2C9, luciferin-H conversion, luminescence; stronger effect = higher value; factor 1 = untreated enzyme, 0 = blocked; activation factor at 5 µM; actives 1.4% (n = 96,000); AID 1024;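 active = activation factor of 2 or more for CYP2C9 at a 5 µM dose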;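 note: 0 = sulfaphenazole-blocked wells and 1 = vehicle-only wells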
CYP2C19 activ: cytochrome P450 2C19 (human) activation; recombinant CYP2C19, luciferin-H EGE luminescence; stronger effect = higher value; 0 = fully inhibited enzyme, 1 = untreated enzyme; activation factor at 5 µM; 96,000 tested, under 10 active; P33261;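 active = activation factor of at least 2 at 5 µM in the primary screen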;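 note: 0 = wells with 2.5 mM tranylcypromine and 1 = vehicle-only wells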
CYP2C9 inh: human CYP2C9 inhibition | P11712 | CYP2C9 Supersomes, luciferin-H conversion, luminescence | inhibition, % at 5 µM | actives 20% (n = 96,000) | AID 777;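 active = blocking of liver enzyme CYP2C9 beyond about 50% at 5 µM, limit read from the data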
The depositor's hits bear a star; / = no result given.

SMILES | CYP2C19 inhib | Measles CPE | CYP2C9 act | CYP2C19 activ | CYP2C9 inh
CC(C)(C)N1CC(c2nc3ccccc3n2Cc2ccccc2)CC1=O (configuration not stated) | 50 | 8 | 0.2 | 0.5 | 79*
CN(C)C(=O)N1CCCC(C(=O)NCCc2ccccc2)C1 (configuration not stated) | 22 | 16 | 0.9 | 0.8 | 9
O=[N+]([O-])c1ccc(N/N=C\c2ccccc2OCc2ccccc2)cc1 | / | 5 | / | / | /
O=c1oc2c(O)c(O)cc3c(=O)oc4c(O)c(O)cc1c4c23 | / | 25 | / | / | /
Cc1ccc(C2Nc3ccccc3C(=O)N2Cc2ccco2)cc1 (configuration not stated) | 37 | 6 | 0.1 | 0.6 | 86*
N#CC(c1ccc(F)cc1)c1ccc(C(=O)c2ccccc2)cc1 (configuration not stated) | 76* | 4 | 0.1 | 0.2 | 91*
CCOc1ccc(-c2cc(C(=O)Nc3ccc4c(c3)OCCO4)c3ccccc3n2)cc1 | 49 | 12 | 0.2 | 0.5 | 78*
C=CCn1c(N)c(C(=O)NC2CCCCC2)sc1=S | 35 | 13 | 0.6 | 0.7 | 36
Cc1cc(C(=O)Nc2c(F)cc(F)cc2Br)no1 | -1 | 8 | 1.1 | 1 | -8
Cc1ccc(-c2nnc3ccc(SCC(=O)N4CCCc5ccccc54)nn23)cc1 | / | 7 | / | / | /
O=C(CN1CCN(S(=O)(=O)c2ccc(Br)cc2)CC1)N/N=C/c1cc([N+](=O)[O-])ccc1Cl | / | 10 | / | / | /
C=CCn1c(SCC(=O)NCCc2ccccc2)nnc1C(C)NC(=O)c1cccs1 (configuration not stated) | / | 4 | / | / | /
Cc1cc(C(c2ccc(C)o2)c2ccc(C)o2)c(O)c([N+](=O)[O-])c1 | 65* | 5 | 0 | 0.4 | 95*
C=CCc1cc(C)ccc1OCCOCCn1ccnc1 | / | 6 | / | / | /
Cc1ccc(-c2nc3ccccc3o2)cc1NC(=S)NC(=O)c1cc2ccccc2o1 | / | 10 | / | / | /
Cc1ccc2cc(C(c3nnnn3C3CCCC3)N(Cc3cccnc3)Cc3ccco3)c(=O)[nH]c2c1 (configuration not stated) | 92* | 23 | 0.3 | 0.1 | 74*
O=C(NCc1cccnc1)C1CCCN(S(=O)(=O)c2ccc(Cl)cc2)C1 (configuration not stated) | 85* | 12 | 0.2 | 0.1 | 77*
N#Cc1nc(-c2ccccc2F)oc1NCc1cccc2c1OCO2 | 11 | 2 | 0.1 | 0.9 | 86*
COc1ccc(-c2csc(NCc3ccco3)n2)cc1C | 81* | 11 | 0.4 | 0.2 | 62*
Cn1c(=O)c2c(nc(CN3CCN(C(=O)c4ccco4)CC3)n2CCc2ccccc2)n(C)c1=O | 2 | 29 | 0.9 | 1 | 9
CCOC(=O)C1CCCN(C(=O)CN2C(=O)C(CC)Oc3ccc(C)cc32)C1 (configuration not stated) | 14 | 8 | 0.9 | 0.9 | 14
Cc1ccc(NC(=O)CCn2cccc2)cc1C | 85* | 4 | 0.9 | 0.1 | 9
CC(C(=O)N1CCc2ccccc21)n1cccc1 (configuration not stated) | 82* | 21 | 1 | 0.2 | -4
CCC(=O)Nc1nonc1-c1nc2ccccc2n1CC(C)C | 18 | 1 | 0.3 | 0.8 | 66*
CC1Oc2ccccc2N(CC(=O)N2CCc3ccccc32)C1=O (configuration not stated) | 52* | 3 | 0.4 | 0.5 | 56*
SMILES | CYP2C19 inhib | Measles CPE | CYP2C9 act | CYP2C19 activ | CYP2C9 inh
c1ccc2c(COn3nnc4ccccc43)cccc2c1 | 96* | 6 | 0.3 | 0 | 70*
COc1ccc(OC)c(N/C=C2/CCCCC2=O)c1 | 31 | 28 | 0.4 | 0.7 | 55*
COC(=O)c1[nH]c2cccc(OC)c2c1NC(=O)CN1CCC(C(N)=O)(N2CCCCC2)CC1 | 13 | 7 | 1.1 | 0.9 | -10
COc1ccc(NC2CC(=O)N(c3ccccc3)C2=O)cc1 (configuration not stated) | 55* | 21 | 1 | 0.5 | -3
c1ccc(N=P(N2CCOCC2)(N2CCOCC2)N2CCOCC2)cc1 | -14 | 5 | 1.1 | 1.1 | -10
COc1ccc(CCNC(=O)CC2COc3ccccc3O2)cc1OC (configuration not stated) | 97* | 9 | 0 | 0 | 97*
O=C(COC(=O)CSc1cc(Cl)ccc1Cl)NCc1ccc2c(c1)OCO2 | / | 5 | / | / | /
O=C(CCCNS(=O)(=O)c1cccs1)N1CCc2ccccc2C1 | 55* | 13 | 1.6 | 0.4 | -62
CN1CCc2nc(SCC(=O)Nc3cccc(F)c3)c(C#N)c(-c3cccs3)c2C1 | 95* | 3 | 0 | 0.1 | 100*
CC(=O)Nc1ccc(OCC(O)Cn2nc(C)c(C(C)=O)c2C)cc1 (configuration not stated) | 13 | 7 | 0.6 | 0.9 | 43
CCc1ccc(N2C(=O)C3ON(c4ccccc4)C(c4ccco4)C3C2=O)cc1 (configuration not stated) | 8 | 6 | 0.7 | 0.9 | 31
COc1ccccc1CNC(=O)C1=C(C)C(=O)OC12CCC(C)CC2 (configuration not stated) | 98* | 5 | 0.3 | 0 | 72*
CCn1cc(C(=O)NCc2ccco2)c(=O)c2cc(S(=O)(=O)N3CCC(C)CC3)ccc21 | 13 | / | 0.3 | 0.9 | 66*
O=C(c1ccc(CN2CCOCC2)cc1)N1CCN(c2cccc(Cl)c2)CC1 | 13 | 2 | 0.8 | 0.9 | 22
O=C(Nc1ccc(C(O)(C(F)(F)F)C(F)(F)F)cc1)c1ccc(Cl)c([N+](=O)[O-])c1 | / | 1 | / | / | /
O=C1C(CCS(=O)c2ccccc2)C(=O)N(c2ccccc2)N1c1ccccc1 (configuration not stated) | / | 44 | / | / | /
CC1(C)OC(=O)N(CCc2ccccc2)C1(C)O (configuration not stated) | 8 | 15 | 1 | 0.9 | -4
O=C(CCN1C(=O)c2ccccc2S1(=O)=O)Nc1ccc2c(c1)OCCO2 | 48 | -1 | 0.4 | 0.5 | 59*
CC1CCCN(C(=O)C2c3ccccc3C(=O)N3CCc4ccccc4C23)C1 (configuration not stated) | -4 | 8 | 1 | 1 | 3
Cc1ccccc1Nc1nc(-c2sc(NC(=O)c3cccc(Cl)c3)nc2C)cs1 | 40 | 1 | 0.7 | 0.6 | 32
COc1ccc(OC)c(NC(=O)CCN2CCN(c3ccccc3)CC2)c1 | 35 | 34 | 0.8 | 0.6 | 16
COc1ccc(-c2cc(CCCC(=O)NCCc3cc(OC)ccc3OC)no2)cc1 | 57* | 5 | 0.3 | 0.4 | 66*
Cc1csc2nc(CSc3ccc(Cl)cc3)cn12 | 73* | 9 | 3.6* | 0.3 | -261
O=C(CCSCc1ccccc1F)N1CCN(c2ccccn2)CC1 | 50* | 36 | 0.2 | 0.5 | 77*
COc1ccc(C(=O)NCCN2CCOCC2)cc1OC | / | 13 | / | / | /
O=C(NCc1ccco1)c1cccc(NC(=O)c2ccco2)c1 | 30 | 8 | 0.2 | 0.7 | 82*
COc1ccc(OC2C(=O)N(Cc3ccc(F)cc3)C2c2ccc(OC)c(OC)c2)cc1 (configuration not stated) | 72* | 32 | 0.4 | 0.3 | 60*
COc1ccc(C(c2nnnn2C(C)(C)C)N2CCN(C)CC2)cc1OC (configuration not stated) | -4 | 19 | 1.1 | 1 | -6
CCn1c2ccccc2c2cc(NC(=O)c3cccc(OC)c3)ccc21 | 5 | 9 | 1.4 | 1 | -38
CC(C)OCC(O)CN1CCN(CC(O)COc2ccc3c(c2)OCO3)CC1 (configuration not stated) | -10 | 9 | 1.1 | 1.1 | -9

From PubChem
